Inconclusive results are not listed. The source made the active and inactive calls. Unless noted, the call rests on the fitted dose curve; in most records, active means well fitted curve in the direction sought with a large enough effect in the repeat runs; inconclusive means weak or mixed curves; inactive means no such curve, though single readings can be large; an effect the other way counts as inactive or inconclusive.
Legend:
[1] = qHTS assay to identify small molecule antagonists of the vitamin D receptor (VDR) signaling pathway - cell viability counter screen (AID 743225); further: on the % scale 0 is the no-effect control and ±100 the full control effect; nearly all actives have a fitted effect of over 50% in size
Procedure, shortened: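 In this counter screen, VDR-bla HEK 293T cells receive test compound plus 3 nM final calcitriol for 16 h at 37C. Room-temperature steps of 2 h with the beta-lactamase substrate, then 30 min with CellTiter-Glo, precede the luminescence read.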

[2] = qHTS assay to identify small molecule agonists of the NFkB signaling pathway - cell viability counter screen (AID 1159515; calls by dose curve; further: series mostly up to about 61 µM; on the % scale 0 is the no-effect control and ±100 the full control effect; nearly all actives have a fitted effect of over 55% in size)
Procedure, shortened: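 NFkB-bla ME-180 cells, 2,000/well, were plated overnight at 37 C, 5% CO2, then exposed to compounds in DMSO for 5 hr. After the bla FRET read, CellTiter-Glo was added to the same wells; luminescence was read after 30 min at room temperature.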

[3] = qHTS assay to identify small molecule agonists of the endoplasmic reticulum stress response signaling pathway (AID 1159516; active means well fitted activation curve with a large enough effect in the signal ratio in the repeat runs, not every such curve was filed as active; the % refers to the signal ratio; further: potency means the concentration at half of the fitted maximal effect; on activation: on the % scale 0 is the no-effect control and ±100 the full control effect)
Procedure, shortened: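 CellSensor ESRE-bla HeLa cells, carrying a beta-lactamase reporter driven by the ER stress response element, were plated overnight and exposed to compounds for 5 hr at 37 C. Reporter activity was read as FRET substrate fluorescence after 2 hr at room temperature.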

[4] = qHTS assay to identify small molecule agonists of the endoplasmic reticulum stress response signaling pathway - cell viability counter screen (AID 1159517; calls by dose curve; further: series mostly up to about 61 µM; on the % scale 0 is the no-effect control and ±100 the full control effect; nearly all actives have a fitted effect of over 50% in size)
Procedure, shortened: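 Luminescence readout: CellTiter-Glo, 30 min RT, same wells as the ESRE-bla reporter read. HeLa ESRE-bla, 1,500 cells/well, o/n 37 C; cpd 5 hr 37 C/5% CO2.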

[5] = qHTS assay to identify small molecule antagonists of the retinoid-related orphan receptor gamma (ROR-gamma) signaling pathway - cell viability counter screen (AID 1159520); further: on the % scale 0 is the no-effect control and ±100 the full control effect; nearly all actives have a fitted effect of over 50% in size
Procedure, shortened: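 Tet-on ROR gamma CHO cells (1,000/well) were plated 4 hr, given compounds in DMSO for 2 hr at 37 C, then induced with 1 uM final doxycycline for 16 hr. Viability was read as ATP by CellTiter-Glo luminescence after 30 min.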

[6] = biological target: Nuclear receptor ROR-gamma (Homo sapiens) (UniProt P51449); assay: qHTS assay to identify small molecule antagonists of the retinoid-related orphan receptor gamma (ROR-gamma) signaling pathway (AID 1159521;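 further: CHO cells with doxycycline inducible ROR-gamma driving an RORE luciferase reporter; top concentration of the series differs between compounds; on the % scale 0 is the no-effect control and ±100 the full control effect; nearly all actives have a fitted effect of over 50% in size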)
Procedure, shortened: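 Screening format: cell-based luciferase reporter in CHO cells with doxycycline-inducible RORγ. Compound pre-exposure lasts 2 h, doxycycline is 1 uM final, induction runs 16 h at 37 C, and ONE-Glo luminescence is read.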

[7] = qHTS assay to identify small molecule agonists of the AP-1 signaling pathway - cell viability counter screen (AID 1159525; calls by dose curve; further: nearly all actives have a fitted effect of over 55% in size)
Procedure, shortened: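 ME-180 AP-1-bla, 2500 cells/well, Opti-MEM + 0.5% dialyzed FBS; overnight 37 °C; cpd 15-pt titration, 5 h 37 °C; CellTiter-Glo 30 min RT; luminescence read; normalised to TOAB and DMSO controls.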

[8] = qHTS assay to identify small molecule agonists of the AP-1 signaling pathway (AID 1159526; calls by dose curve; further: on the % scale 0 is the no-effect control and ±100 the full control effect)
[9] = biological target: Retinoic acid receptor RXR-alpha (Homo sapiens) (UniProt P19793); assay: qHTS assay to identify small molecule agonists of the RXR signaling pathway (AID 1159527; calls by dose curve; further: on the % scale 0 is the no-effect control and ±100 the full control effect; nearly all actives have a fitted effect of over 35% in size)
Procedure, shortened: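 Fluorescence ratio readout (460 vs 530 nm) from GeneBLAzer RXR-alpha HEK 293T cells after 16 hr compound treatment; cells seeded 5 hr beforehand in low-serum, charcoal-stripped medium.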

[10] = qHTS assay to identify small molecule agonists of the RXR signaling pathway - cell viability counter screen (AID 1159529)
Procedure, shortened: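 Viability read-out for the RXR-alpha agonist qHTS: luminescent CellTiter-Glo signal after 30 min at RT. HEK 293T bla reporter cells, 2% charcoal-stripped FBS, 16 hr compound incubation; tetraoctyl ammonium bromide as cytotoxic control.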

[11] = qHTS assay to identify small molecule antagonists of the retinoic acid receptor (RAR) signaling pathway (AID 1159552)
Procedure, shortened: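 Using a RARE-driven luciferase construct in C3RL4 cells, retinol at 1 uM final provided the agonist stimulus while compounds were co-applied. After 6 hours at 37 C, luminescence was recorded to flag inhibitors of retinol signaling.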

[12] = qHTS assay to identify small molecule agonists of the retinoic acid receptor (RAR) signaling pathway (AID 1159553); further: on the % scale 0 is the no-effect control and ±100 the full control effect
Procedure, shortened: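 C3RL4 cells carrying a RARE luciferase reporter were plated overnight at 37 C, then exposed to compounds in DMSO for 6 hr at 37 C and 5% CO2. Luminescence was read 30 min after luciferase reagent addition at room temperature.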

[13] = qHTS assay to identify small molecule antagonists of the estrogen related receptor (ERR) signaling pathway from Tox21 library - cell viability counter screen (AID 1224834); further: on the % scale 0 is the no-effect control and ±100 the full control effect; nearly all actives have a fitted effect of over 30% in size
Procedure, shortened: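 ERR reporter cells were plated 6 h before compound addition, then exposed to test compounds in DMSO for 17.5 h at 37 C. Viability was read as CellTiter-Fluor fluorescence after a 30-minute incubation at 37 C.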

[14] = biological target: Luciferin 4-monooxygenase (Photinus pyralis) (UniProt P08659); assay: qHTS assay to identify small molecule inhibitors of firefly luciferase (AID 1224835); further: series mostly up to about 120 µM; on the % scale 0 is the no-effect control and ±100 the full control effect; nearly all actives have a fitted effect of over 25% in size
Procedure, shortened: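 Quantitative HTS format; KM concentrations of both substrates. Purified P. pyralis FLuc activity quantified from luminescence images.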

[15] = qHTS assay to identify small molecule agonists of the constitutive androstane receptor (CAR) signaling pathway - cell viability counter screen (AID 1224836); further: series mostly up to about 92 µM; on the % scale 0 is the no-effect control and ±100 the full control effect; nearly all actives have a fitted effect of over 45% in size
Procedure, shortened: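 Multiplexed viability check: HepG2-CYP2B6-hCAR cells, 15-point compound dosing, 0.75 uM PK11195 final, 23 h at 37 C, CellTiter-Fluor fluorescence.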

[16] = qHTS assay to identify small molecule antagonists of the constitutive androstane receptor (CAR) signaling pathway - cell viability counter screen (AID 1224837); further: series mostly up to about 92 µM; on the % scale 0 is the no-effect control and ±100 the full control effect; nearly all actives have a fitted effect of over 45% in size
Procedure, shortened: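 HepG2 cells stably expressing hCAR and a CYP2B6-2.2kb reporter were plated and pre-incubated 4 hr at 37 C/5% CO2, then given compounds at 15 concentrations plus 50 nM CITCO (final). After 23 hr, viability was read by CellTiter-Fluor fluorescence.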

[17] = qHTS assay to identify small molecule antagonists of the estrogen related receptor signaling pathway with the pleiotropic PPARgamma coactivator (PGC) from Tox21 10K library - cell viability counter screen (AID 1224840; active means well fitted cell-killing curve with a large enough effect in the repeat runs, not every such curve was filed as active; further: on the % scale 0 is the no-effect control and ±100 the full control effect; nearly all actives have a fitted effect of over 40% in size)
Procedure, shortened: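 PGC/ERR cells were seeded at 2,000 cells/well and left 6 hours at 37 C/5% CO2 before pin-tool addition of compounds in DMSO. After 17.5 hours at 37 C, CellTiter-Fluor was added and fluorescence read 30 minutes later.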

[18] = biological target: Nuclear receptor subfamily 1 group I member 3 (Homo sapiens) (UniProt Q14994); assay: qHTS assay to identify small molecule antagonists of the constitutive androstane receptor (CAR) signaling pathway (AID 1224838); further: on the % scale 0 is the no-effect control and ±100 the full control effect; nearly all actives have a fitted effect of over 40% in size
Procedure, shortened: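 HepG2 cells stably co-transfected with hCAR and a CYP2B6-2.2kb luciferase reporter were seeded 4 h before compound addition at 15 concentrations. Cells were stimulated with 50 nM CITCO (final) for 24 h at 37 C; luciferase luminescence was then read.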

[19] = biological target: Nuclear receptor subfamily 1 group I member 3 (Homo sapiens) (UniProt Q14994); assay: qHTS assay to identify small molecule agonists of the constitutive androstane receptor (CAR) signaling pathway (AID 1224839);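 further: HepG2 cells stably carrying human CAR and a CYP2B6 luciferase reporter; series mostly up to about 92 µM; on the % scale 0 is the no-effect control and ±100 the full control effect; nearly all actives have a fitted effect of over 15% in size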
Procedure, shortened: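 Using human hepatoma HepG2 cells engineered with hCAR and a CYP2B6-2.2kb reporter, 15-concentration compound series were incubated 24 h alongside PK11195 at 0.75 uM final, with luminescence quantified afterwards.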

[20] = qHTS assay to identify small molecule antagonists of the retinoid acid receptor (RAR) signaling pathway - cell viability counter screen (AID 1159551); further: on the % scale 0 is the no-effect control and ±100 the full control effect; nearly all actives have a fitted effect of over 35% in size
Procedure, shortened: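 C3RL4 cells were seeded overnight at 37 C, then treated with compounds plus 1 uM (final) retinol for 6 h at 37 C. Viability was read as ATP by CellTiter-Glo luminescence after 30 min at room temperature.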

Sequence of Retinoic acid receptor RXR-alpha (Homo sapiens) (P19793 whole entry, looked up): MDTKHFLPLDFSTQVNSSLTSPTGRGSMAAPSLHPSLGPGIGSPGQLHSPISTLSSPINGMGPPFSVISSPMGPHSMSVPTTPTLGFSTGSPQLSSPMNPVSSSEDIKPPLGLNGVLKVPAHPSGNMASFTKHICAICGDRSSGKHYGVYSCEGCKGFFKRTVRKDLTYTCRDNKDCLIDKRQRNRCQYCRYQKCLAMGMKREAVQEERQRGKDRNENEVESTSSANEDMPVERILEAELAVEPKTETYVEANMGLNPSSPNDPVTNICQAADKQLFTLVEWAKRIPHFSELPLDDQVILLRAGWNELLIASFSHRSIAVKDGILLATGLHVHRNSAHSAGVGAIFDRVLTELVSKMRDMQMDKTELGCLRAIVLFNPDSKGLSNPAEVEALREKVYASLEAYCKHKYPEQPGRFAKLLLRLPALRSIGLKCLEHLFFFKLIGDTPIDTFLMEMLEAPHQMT
Sequence of Luciferin 4-monooxygenase (Photinus pyralis) (P08659 whole entry, looked up): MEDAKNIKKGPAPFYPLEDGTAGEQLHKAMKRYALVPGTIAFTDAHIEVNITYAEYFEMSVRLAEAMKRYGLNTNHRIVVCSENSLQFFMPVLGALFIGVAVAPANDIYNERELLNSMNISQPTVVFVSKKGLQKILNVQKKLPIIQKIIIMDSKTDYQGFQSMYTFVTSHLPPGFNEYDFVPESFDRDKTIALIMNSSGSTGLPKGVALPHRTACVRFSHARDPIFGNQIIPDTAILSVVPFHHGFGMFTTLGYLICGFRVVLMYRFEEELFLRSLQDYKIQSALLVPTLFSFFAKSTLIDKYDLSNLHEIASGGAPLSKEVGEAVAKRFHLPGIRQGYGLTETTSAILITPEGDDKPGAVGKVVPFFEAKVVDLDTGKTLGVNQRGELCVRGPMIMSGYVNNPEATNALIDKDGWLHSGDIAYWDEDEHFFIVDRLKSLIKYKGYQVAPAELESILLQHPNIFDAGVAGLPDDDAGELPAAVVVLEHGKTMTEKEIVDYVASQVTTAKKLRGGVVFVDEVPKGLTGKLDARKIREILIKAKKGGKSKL
Sequence of Nuclear receptor subfamily 1 group I member 3 (Homo sapiens) (Q14994 whole entry, looked up): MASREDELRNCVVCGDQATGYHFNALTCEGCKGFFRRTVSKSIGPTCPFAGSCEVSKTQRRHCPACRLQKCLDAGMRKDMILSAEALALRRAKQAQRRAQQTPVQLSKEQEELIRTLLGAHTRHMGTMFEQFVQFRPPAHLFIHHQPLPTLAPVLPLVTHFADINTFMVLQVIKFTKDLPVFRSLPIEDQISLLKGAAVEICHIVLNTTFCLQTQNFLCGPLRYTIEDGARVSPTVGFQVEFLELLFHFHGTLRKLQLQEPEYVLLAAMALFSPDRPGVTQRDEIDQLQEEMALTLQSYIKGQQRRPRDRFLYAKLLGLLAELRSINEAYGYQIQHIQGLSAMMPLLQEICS

BrCCOc1ccccc1
inactive: outcome [1] | outcome [2] | Potency [3] | outcome [4] | outcome [5] | outcome [6] | outcome [7] | Potency [8] | Potency [9] | Potency [10] | outcome [11] | Potency [12] | outcome [13] | Potency [14] | outcome [15] | outcome [16] | outcome [17]

CC[C@@]1(c2ccccc2)NC(=O)N(C)C1=O
inactive: outcome [1] | outcome [2] | Potency [3] | outcome [4] | outcome [5] | outcome [6] | outcome [7] | Potency [8] | Potency [9] | Potency [10] | outcome [11] | Potency [12] | outcome [13] | Potency [14] | outcome [15] | outcome [16] | outcome [17]

CC(C)(C)C(=O)CCc1ccc(Cl)cc1
inactive: outcome [1] | outcome [2] | Potency [3] | outcome [4] | outcome [5] | outcome [6] | outcome [7] | Potency [8] | Potency [9] | Potency [10] | outcome [11] | Potency [12] | outcome [13] | Potency [14] | outcome [15] | outcome [16] | outcome [18] | Potency [19] | outcome [17]

C=CC(C)(CCC=C(C)C)OC(=O)C(C)C (stereo not given)
inactive: outcome [2] | Potency [3] | outcome [4] | outcome [5] | outcome [6] | outcome [7] | Potency [8] | Potency [9] | Potency [10] | outcome [11] | Potency [12] | outcome [13] | Potency [14] | outcome [15] | outcome [16] | outcome [17]

CC(CN1CC(=O)NC(=O)C1)N1CC(=O)NC(=O)C1 (stereo not given)
inactive: outcome [1] | outcome [2] | Potency [3] | outcome [4] | outcome [5] | outcome [6] | outcome [7] | Potency [8] | Potency [9] | Potency [10] | outcome [11] | Potency [12] | outcome [13] | Potency [14] | outcome [15] | outcome [16] | outcome [18] | Potency [19] | outcome [17]

C[Si](C)(C)O[Si](O)(O)O
inactive: outcome [2] | Potency [3] | outcome [4] | outcome [5] | outcome [6] | outcome [7] | Potency [8] | Potency [9] | Potency [10] | outcome [11] | Potency [12] | outcome [13] | Potency [14] | outcome [15] | outcome [16] | outcome [17]

CCCC(=O)CC
inactive: outcome [2] | Potency [3] | outcome [4] | outcome [5] | outcome [7] | Potency [8] | Potency [9] | Potency [10] | outcome [20] | outcome [11] | Potency [12] | outcome [13] | Potency [14] | outcome [15] | outcome [16] | outcome [18] | Potency [19] | outcome [17]

c1cc2ccc3ccc4ccc5cccc6c(c1)c2c3c4c56
active: Potency [3] 1740 nM
inactive: viability change, negative = cytotoxic [1] -0.521% [at 3.11 µM] | activity, negative = cytotoxic [2] -1.06% [at 3.12 µM] | activity change, negative = cytotoxicity [4] 6.55% [at 3.11 µM] | activity, negative = cytotoxicity [5] 0.12% [at 3.27 µM] | activity change, negative = inhibition [6] 7.63% [at 3.27 µM] | viability change, negative = cytotoxic [7] -12.5% [at 2.72 µM] | activation [8] -1.11% [at 2.72 µM] | activation [9] 5.24% [at 2.71 µM] | activity change, negative = cytotoxicity [10] 0.199% [at 2.72 µM] | activity change, negative = cytotoxicity [20] 4.71% [at 3.27 µM] | activity, negative = inhibition [11] -1.28% [at 3.27 µM] | activation [12] -0.114% [at 3.75 µM] | viability change, negative = cytotoxic [13] 2.9% [at 3.27 µM] | activity change, negative = inhibition [14] 1.19% [at 4.07 µM] | viability change, negative = cytotoxic [15] 2.84% [at 3.27 µM] | activity change, negative = cytotoxicity [16] 2.07% [at 3.26 µM] | viability change, negative = cytotoxic [17] -0.219% [at 3.27 µM]

Source: PubChem BioAssay (Tox21)
